Several values for one entry are separate records, joined by “and”; a condition that tells them apart may be missing. Identical values can stand only once.
Assays:
Assay in all cases: cell viability relative to vehicle control; higher = less cytotoxic
Details in all cases: 10 µM
K562 = test system: K562
Procedure, shortened: (§1)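 After removal of identity-inconsistent compounds, the Selleck bioactive, kinase and epigenetic probe libraries were screened on CRISPR-edited mutant clones and isogenic wild-type clones of four leukaemia lines. Plates were 384-well, each well holding 2000 cells in 50 µL medium and receiving a single 10 µM acoustically dispensed dose. CellTiter-Glo luminescence was read 48 h later, after the supernatant was taken off. Genedata Screener was used to express viability as percent of the on-plate vehicle control.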

MARIMO = test system: MARIMO
Procedure, shortened: as §1

MOLM14 = test system: MOLM14
Procedure, shortened: as §1

OCI-AML2 = test system: OCI-AML2
Procedure, shortened: as §1

## Nc1nccc(Oc2ccc3c(C(=O)Nc4cccc(C(F)(F)F)c4)cccc3c2)n1
K562; SRSF2 genotype: SRSF2 P95H/wt
  cell viability: 86.8% and 94.3%
K562; SRSF2 genotype: SRSF2 wt/wt
  cell viability: 87.9%
MARIMO; SRSF2 genotype: SRSF2 P95H/wt
  cell viability: 109%
MARIMO; SRSF2 genotype: SRSF2 wt/wt
  cell viability: 125%
MOLM14; SRSF2 genotype: SRSF2 P95H/wt
  cell viability: 93.6%
MOLM14; SRSF2 genotype: SRSF2 wt/wt
  cell viability: 102%
OCI-AML2; SRSF2 genotype: P95H/wt
  cell viability: 94.8%
OCI-AML2; SRSF2 genotype: wt/wt
  cell viability: 106%

## Cc1cccc(C)c1OCC(=O)N[C@@H](Cc1ccccc1)[C@@H](O)C[C@H](Cc1ccccc1)NC(=O)[C@H](C(C)C)N1CCCNC1=O [Lopinavir (ABT-378)]
K562; SRSF2 genotype: SRSF2 P95H/wt
  cell viability: 85.5% and 94.8%
K562; SRSF2 genotype: SRSF2 wt/wt
  cell viability: 86.7%
MARIMO; SRSF2 genotype: SRSF2 P95H/wt
  cell viability: 97.4%
MARIMO; SRSF2 genotype: SRSF2 wt/wt
  cell viability: 98.2%
MOLM14; SRSF2 genotype: SRSF2 P95H/wt
  cell viability: 92.2%
MOLM14; SRSF2 genotype: SRSF2 wt/wt
  cell viability: 102%
OCI-AML2; SRSF2 genotype: P95H/wt
  cell viability: 97.3%
OCI-AML2; SRSF2 genotype: wt/wt
  cell viability: 92.2%

## C1N2CN3CN1CN(C2)C3 [Methenamine (Mandelamine)]
K562; SRSF2 genotype: SRSF2 P95H/wt
  cell viability: 104% and 102%
K562; SRSF2 genotype: SRSF2 wt/wt
  cell viability: 99.1%
MARIMO; SRSF2 genotype: SRSF2 P95H/wt
  cell viability: 103%
MARIMO; SRSF2 genotype: SRSF2 wt/wt
  cell viability: 108%
MOLM14; SRSF2 genotype: SRSF2 P95H/wt
  cell viability: 107%
MOLM14; SRSF2 genotype: SRSF2 wt/wt
  cell viability: 105%
OCI-AML2; SRSF2 genotype: P95H/wt
  cell viability: 99%
OCI-AML2; SRSF2 genotype: wt/wt
  cell viability: 112%

## CC(=O)Nc1nc2c(Oc3cc(-c4ccc(C(F)(F)F)cc4)ncn3)cccc2s1
K562; SRSF2 genotype: SRSF2 P95H/wt
  cell viability: 99.6% and 93%
K562; SRSF2 genotype: SRSF2 wt/wt
  cell viability: 88%
MARIMO; SRSF2 genotype: SRSF2 P95H/wt
  cell viability: 93.3%
MARIMO; SRSF2 genotype: SRSF2 wt/wt
  cell viability: 103%
MOLM14; SRSF2 genotype: SRSF2 P95H/wt
  cell viability: 95.9%
MOLM14; SRSF2 genotype: SRSF2 wt/wt
  cell viability: 97.7%
OCI-AML2; SRSF2 genotype: P95H/wt
  cell viability: 90.6%
OCI-AML2; SRSF2 genotype: wt/wt
  cell viability: 88.9%

## O=c1c(-c2ccc(O)cc2)coc2cc(O[C@@H]3O[C@H](CO)[C@@H](O)[C@H](O)[C@H]3O)cc(O)c12 [Genistin (Genistoside)]
K562; SRSF2 genotype: SRSF2 P95H/wt
  cell viability: 95.5% and 108%
K562; SRSF2 genotype: SRSF2 wt/wt
  cell viability: 94.7%
MARIMO; SRSF2 genotype: SRSF2 P95H/wt
  cell viability: 94.6%
MARIMO; SRSF2 genotype: SRSF2 wt/wt
  cell viability: 98%
MOLM14; SRSF2 genotype: SRSF2 P95H/wt
  cell viability: 89%
MOLM14; SRSF2 genotype: SRSF2 wt/wt
  cell viability: 99.7%
OCI-AML2; SRSF2 genotype: P95H/wt
  cell viability: 92.1%
OCI-AML2; SRSF2 genotype: wt/wt
  cell viability: 93.4%

## COc1cc2c(cc1OC)-c1cc3ccc(OC)c(OC)c3c[n+]1CC2 [Palmatine]
K562; SRSF2 genotype: SRSF2 P95H/wt
  cell viability: 80.5% and 88.6%
K562; SRSF2 genotype: SRSF2 wt/wt
  cell viability: 90.2%
MARIMO; SRSF2 genotype: SRSF2 P95H/wt
  cell viability: 92.6%
MARIMO; SRSF2 genotype: SRSF2 wt/wt
  cell viability: 92%
MOLM14; SRSF2 genotype: SRSF2 P95H/wt
  cell viability: 93.5%
MOLM14; SRSF2 genotype: SRSF2 wt/wt
  cell viability: 90.9%
OCI-AML2; SRSF2 genotype: P95H/wt
  cell viability: 88.8%
OCI-AML2; SRSF2 genotype: wt/wt
  cell viability: 78.7%

## O=c1[nH]cnc2nc[nH]c12 [Hypoxanthine]
K562; SRSF2 genotype: SRSF2 P95H/wt
  cell viability: 98.8% and 108%
K562; SRSF2 genotype: SRSF2 wt/wt
  cell viability: 96.8%
MARIMO; SRSF2 genotype: SRSF2 P95H/wt
  cell viability: 101%
MARIMO; SRSF2 genotype: SRSF2 wt/wt
  cell viability: 116%
MOLM14; SRSF2 genotype: SRSF2 P95H/wt
  cell viability: 103%
MOLM14; SRSF2 genotype: SRSF2 wt/wt
  cell viability: 115%
OCI-AML2; SRSF2 genotype: P95H/wt
  cell viability: 103%
OCI-AML2; SRSF2 genotype: wt/wt
  cell viability: 105%

## O=C(CCCN1CCC(O)(c2ccc(Cl)cc2)CC1)c1ccc(F)cc1 [Haloperidol (Haldol)]
K562; SRSF2 genotype: SRSF2 P95H/wt
  cell viability: 87.7% and 94.9%
K562; SRSF2 genotype: SRSF2 wt/wt
  cell viability: 94.5%
MARIMO; SRSF2 genotype: SRSF2 P95H/wt
  cell viability: 73.9%
MARIMO; SRSF2 genotype: SRSF2 wt/wt
  cell viability: 85.3%
MOLM14; SRSF2 genotype: SRSF2 P95H/wt
  cell viability: 84.8%
MOLM14; SRSF2 genotype: SRSF2 wt/wt
  cell viability: 91%
OCI-AML2; SRSF2 genotype: P95H/wt
  cell viability: 84.2%
OCI-AML2; SRSF2 genotype: wt/wt
  cell viability: 91%

## CCCCc1nc(C)c(CC(=S)N(C)C)c(=O)n1Cc1ccc(-c2ccccc2-c2nnn[nH]2)cc1 [Fimasartan]
K562; SRSF2 genotype: SRSF2 P95H/wt
  cell viability: 100% and 107%
K562; SRSF2 genotype: SRSF2 wt/wt
  cell viability: 106%
MARIMO; SRSF2 genotype: SRSF2 P95H/wt
  cell viability: 108%
MARIMO; SRSF2 genotype: SRSF2 wt/wt
  cell viability: 109%
MOLM14; SRSF2 genotype: SRSF2 P95H/wt
  cell viability: 101%
MOLM14; SRSF2 genotype: SRSF2 wt/wt
  cell viability: 103%
OCI-AML2; SRSF2 genotype: P95H/wt
  cell viability: 106%
OCI-AML2; SRSF2 genotype: wt/wt
  cell viability: 93.1%

## OC[C@H]1OC(O)[C@H](O)[C@@H](O)[C@H]1O (stereo partly drawn) [D-Galactose]
K562; SRSF2 genotype: SRSF2 P95H/wt
  cell viability: 101% and 103%
K562; SRSF2 genotype: SRSF2 wt/wt
  cell viability: 98.2%
MARIMO; SRSF2 genotype: SRSF2 P95H/wt
  cell viability: 103%
MARIMO; SRSF2 genotype: SRSF2 wt/wt
  cell viability: 105%
MOLM14; SRSF2 genotype: SRSF2 P95H/wt
  cell viability: 103%
MOLM14; SRSF2 genotype: SRSF2 wt/wt
  cell viability: 103%
OCI-AML2; SRSF2 genotype: P95H/wt
  cell viability: 105%
OCI-AML2; SRSF2 genotype: wt/wt
  cell viability: 108%
